Bioassay records deposited in PubChem BioAssay by National Center for Advancing Translational Sciences (NCATS).
SW480 rerep – DNA re-replication induction in SW480 cells | SW480 DNA re-replication, Hoechst DNA content imaging, 48 h | Potency, µM (titrated, usually from 46.1 µM), usual class: activators | 1.8% of 340,000 active; further: nearly all actives have a fitted effect of over 55% in size
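Per well, 250 cells were exposed to pinned compound for 48 hr. Nuclear DNA was visualised with Hoechst (40 min, 37 C) and total object intensity recorded by fluorescence scanning.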
KB-V1 cytotox – KB-V1 MDR subline cytotoxicity; Potency, µM (highest dose often 46.1 µM), usual class: cytotoxic; 3.4% of 400,000 active; KB-V1 MDR cells viability, CellTiter-Glo, 72 h; further: nearly all actives have a fitted effect of over 60% in size
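KB-V1 cells (P-gp-expressing MDR subline of KB-3-1) in phenol-red-free DMEM with 10% FBS were exposed to library compounds over a concentration series for 72 h at 37 degrees C. Viability read by CellTiter-Glo luminescence; concentration-effect curves fitted after normalization.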
KB-3-1 cytotox – kills parental KB-3-1 adenocarcinoma cells; KB-3-1 viability, CellTiter-Glo ATP luminescence, 72 h; Potency, µM (series often up to 46.1 µM), usual class: cytotoxic; 1.4% of 400,000 active; AID 1347075; further: nearly all actives have a fitted effect of over 60% in size
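Cells are dispensed, compounds pinned in, plates held at 37 °C for 72 h, then CellTiter-Glo is added and luminescence read after 10 minutes. Cell line: parental KB-3-1 in phenol-red-free DMEM, 10% FBS.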
MCF10A rerep – inducers of DNA re-replication in MCF 10A breast cells; MCF 10A DNA re-replication, Hoechst nuclear intensity, 48 h; Potency, µM (titrated, usually from 46.1 µM), usual class: activators; 2.9% of 350,000 active; further: nearly all actives have a fitted effect of over 50% in size
hERG WT inh – inhibitors of human wildtype KCNH2 potassium channel | Q12809 | U2OS, BacMam KCNH2, thallium flux FluxOr; stronger effect = lower value | activity change, % at 1.84 µM | 0.37% of 340,000 active | AID 720551;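 active means maximum activity change below -70%; inconclusive means maximum activity change between -70% and -50%; inactive means maximum activity change above -50%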
Target sequence (Q12809 whole entry, looked up): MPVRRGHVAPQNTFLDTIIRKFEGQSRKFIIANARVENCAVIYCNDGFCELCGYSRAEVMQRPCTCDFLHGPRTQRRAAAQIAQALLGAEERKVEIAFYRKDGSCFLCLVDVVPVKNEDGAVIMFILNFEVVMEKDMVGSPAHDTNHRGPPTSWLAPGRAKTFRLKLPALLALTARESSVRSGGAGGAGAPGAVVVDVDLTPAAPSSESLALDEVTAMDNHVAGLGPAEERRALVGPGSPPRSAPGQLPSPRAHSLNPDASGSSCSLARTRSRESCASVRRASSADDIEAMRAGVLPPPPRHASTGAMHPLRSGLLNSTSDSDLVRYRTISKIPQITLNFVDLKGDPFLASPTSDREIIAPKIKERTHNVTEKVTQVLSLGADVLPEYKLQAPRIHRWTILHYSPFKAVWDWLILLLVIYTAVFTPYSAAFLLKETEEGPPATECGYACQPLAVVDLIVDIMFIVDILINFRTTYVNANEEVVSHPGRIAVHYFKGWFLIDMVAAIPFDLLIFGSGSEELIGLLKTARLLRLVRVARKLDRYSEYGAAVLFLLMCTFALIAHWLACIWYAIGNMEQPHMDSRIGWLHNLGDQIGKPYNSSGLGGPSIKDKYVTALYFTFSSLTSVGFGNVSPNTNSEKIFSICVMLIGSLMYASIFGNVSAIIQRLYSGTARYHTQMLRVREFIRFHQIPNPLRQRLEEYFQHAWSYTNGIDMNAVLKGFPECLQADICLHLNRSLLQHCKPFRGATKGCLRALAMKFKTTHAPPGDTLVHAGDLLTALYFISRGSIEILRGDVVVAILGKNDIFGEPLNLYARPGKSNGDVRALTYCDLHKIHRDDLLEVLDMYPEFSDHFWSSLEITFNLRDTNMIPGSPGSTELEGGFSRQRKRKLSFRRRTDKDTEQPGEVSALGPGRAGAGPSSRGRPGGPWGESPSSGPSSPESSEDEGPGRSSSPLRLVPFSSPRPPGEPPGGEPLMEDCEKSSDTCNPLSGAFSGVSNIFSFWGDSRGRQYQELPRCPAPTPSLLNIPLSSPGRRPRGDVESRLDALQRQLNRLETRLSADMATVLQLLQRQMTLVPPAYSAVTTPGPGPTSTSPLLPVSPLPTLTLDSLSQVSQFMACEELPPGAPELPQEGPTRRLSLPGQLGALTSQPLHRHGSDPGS
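U2OS cells were transduced with wild-type KCNH2 virus (2.03 x 10^8 / mL) for 4 h at room temperature, then cultured overnight at 37 C. Thallium flux was read with FluxOr dye. Rate constants were normalized to DMSO controls.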
KCNH2 3.1 inh – KCNH2 3.1 (human) potassium channel inhibition; U2OS KCNH2 3.1, thallium flux FluxOr; stronger effect = lower value; activity change, % (tested at about 1.8 µM); 0.95% of 340,000 active;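 active means maximum activity change below -70%; inconclusive means maximum activity change from -70% to -50%; inactive means maximum activity change above -50%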;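 further: thallium influx rate constant from kinetic fluorescence after stimulation buffer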
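Normalized rate constant (relative to positive and negative DMSO controls) derived from a 2 min kinetic fluorescence read after stimulation; U2OS cells expressing the 3.1 isoform via virus at 1.77 x 10^8 /mL.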
Hits are given with their value; n = inactive; u = inconclusive; x = no result given; ! = not active in a repeat. Sampled rows, rich in hits. Any-hit rate of the full collection: about 7.6%. Unless noted, the call rests on the fitted dose curve; in most records, active means well fitted curve in the direction sought with a large enough effect; inconclusive means small, poorly fitted or top-dose-only effect, or another doubt; inactive means no such curve, though single readings can be large; an effect the other way counts as inactive or inconclusive.

SMILES | SW480 rerep | KB-V1 cytotox | KB-3-1 cytotox | MCF10A rerep | hERG WT inh | KCNH2 3.1 inh
COc1cc(C(=O)NCCOc2cc(C)cc(C)c2)c(Br)c(OC)c1OC | u | 10µM | n | u | n | n
CC(=O)Nc1ccc(S(=O)(=O)NCC2CCC(C(=O)NCCC3=CCCCC3)CC2)cc1 (stereo unspecified) | n | n | n | n | n | n
c1ccc2c(c1)NC1(CCCCCC1)n1c-2nc2ccccc21 | n | n | n | n | n | n
COc1ccc(/C(C)=N\NS(C)(=O)=O)c(OC)c1 | 0.58µM | n | n | n | n | n
CCc1nn2cc(C(=O)c3ccccc3O)cnc2c1-c1ccc(F)cc1 | n | u | n | u | n | n
CCN(CC)C(=O)Cn1c(SCC(=O)Nc2ccc(F)cc2)nc2ccccc21 | x | n | n | x | x | x
CC(C)c1ccc2c(c1)[C@H]1OCC[C@H]1[C@@H](c1cccs1)N2 | 9.2µM | 2.3µM | 6.5µM | 7.3µM | n | n
CC1(C)CC2(C)OC(=N)C1(C#N)C2(C#N)C#N (stereo unspecified) | n | n | n | 23µM | n | n
CCOc1ccc(S(=O)(=O)N(C)C)cc1-c1nc2c(C(C)(C)C)nn(C)c2c(=O)[nH]1 | n | u | n | u | n | n
COc1cc(/C=N/NC(=O)c2c(-c3c(Cl)cccc3Cl)noc2C)ccc1OCC(N)=O | n | u | n | n | n | n
Cc1ccccc1Cn1c(=O)n(CCCCC(=O)NCCc2ccccc2)c(=O)c2ccccc21 | x | n | n | x | x | x
Clc1ccc(SCc2nc3ccccc3[nH]2)cc1 | n | 23µM | n | u | n | n
CC1(C)c2ssc(=S)c2-c2ccccc2N1C(=O)CSC1=NCCS1 | n | 16.4µM | n | n | n | n
Cc1cc(OCC(=O)NCCCn2ccnc2)c2c(C)c(C)c(=O)oc2c1 | n | n | n | n | n | n
Cc1ccccc1OCC(=O)N(CC(C)C)c1c(N)n(CC(C)C)c(=O)[nH]c1=O | n | n | u | n | n | n
CN(Cc1cccc(Cl)c1)C(=O)C1CCN(C(=O)Nc2ccccc2)CC1 | n | n | n | n | n | n
O=C1OCCN1C(=O)[C@H]1[C@H](c2ccc([N+](=O)[O-])cc2)C(c2ccccc2)=NN1c1ccc(Br)cc1 | n | n | n | n | n | n
O=C(Cn1ncc2c3ccccc3n(Cc3ccccc3F)c2c1=O)NCCCN1CCCC1=O | n | u | 6.5µM | n | n | n
CCOc1ccc(OCC)c(NC(=O)C2CCN(c3ncccn3)CC2)c1 | n | 9.2µM | n | n | n | n
O=C(O)CC/C=C\CC[C@@H]1[C@@H](N2CCCCC2)[C@@H](O)C[C@@H]1OCc1ccc(-c2ccccc2)cc1 | n | x | x | n | x | x
O=C(CCNC(=O)c1ccccc1)OCC(=O)c1ccccc1 | n | n | n | n | n | n
Cn1nnnc1Sc1ncnc2scc(-c3ccccc3C(F)(F)F)c12 | u | u | 16.4µM | n | x | x
C=CCNC(=O)c1c[nH]c2ccc(S(=O)(=O)N(C)c3ccc(OCC)cc3)cc2c1=O | n | n | n | u | n | n
COc1cccc(C=Nc2cc(C)cc(C)c2)c1O | n | n | n | n | n | n
O=[N+]([O-])c1ccc2nc(CO)[nH]c2c1 | x | n | n | x | x | x
SMILES | SW480 rerep | KB-V1 cytotox | KB-3-1 cytotox | MCF10A rerep | hERG WT inh | KCNH2 3.1 inh
COc1ccc(C(CC(=O)Nc2ccc(Cl)cc2F)NC(=O)C(F)(F)F)cc1 (stereo unspecified) | n | 8.2µM | n | n | n | n
CCCCCCN1C=C/C(=C\C=C(C#N)C#N)c2ccccc21 | n | u | 16µM | n | -148 | -105
c1ccc(OCCN2CCN(C(c3ccccc3)c3ccccc3)CC2)cc1 | 0.651µM | n | n | u | n | -96.1
Cc1ccc(N(CC(O)Cn2c3ccccc3c3ccccc32)S(C)(=O)=O)c(C)c1 (stereo unspecified) | n | 13µM | 23µM | u | n | n
CN(C)c1cccc(CNC(=O)c2ccc3nc([C@@H]4O[C@H](CO)[C@H](O)[C@H](O)[C@H]4O)[nH]c3c2)c1 | x | n | n | x | x | x
CCCn1c(=N)c(S(=O)(=O)c2ccccc2)cc2c(=O)n3ccccc3nc21 | n | n | n | 18µM | n | n
COCCNC(=O)c1cc2c(c(-c3cccc(C#Cc4ccc(OC)c(OC)c4)c3)n1)[C@H](CCO)N(S(=O)C(C)(C)C)C2 (stereo partly specified) | x | n | n | x | x | x
CC1CCN(c2nc3ccccc3nc2C(C#N)C(=O)OC2CCCCC2)CC1 (stereo unspecified) | n | n | n | n | n | n
CCC1(C)CC2(CCCN(CCC(=O)c3ccccc3)C2)CCO1 (stereo unspecified) | n | n | n | 21µM | x | n
CN(C(=O)COC(=O)CNC(=O)C1CCCCC1)c1ccccc1 | 21µM | u | n | n | n | n
O=C(c1ccc(Br)cc1)c1sc(N2CCOCC2)nc1-c1ccccc1 | n | u | u | 16µM | n | n
COc1ccc(-c2cc(C(F)(F)F)n3nc(C(=O)N4CCN5CCCC5C4)cc3n2)cc1OC (stereo unspecified) | u | n | n | 12µM | n | n
COc1cc2ncnc(NCCCN3CCOCC3)c2cc1OC | n | n | n | n | n | -79.0
CC1Cc2ccccc2N1C(=O)c1cc2sccc2n1Cc1ccc(F)cc1 (stereo unspecified) | u | 21µM | u | u | n | n
Cc1ccc(NC(=O)c2ccc(N3CCOCC3)c([N+](=O)[O-])c2)cc1S(=O)(=O)N1CCOCC1 | n | u | 21µM | n | n | n
CCc1cc2c3c(c1)C1(C(=O)N3C(C)(C)C=C2C)C(C#N)=C(N)Oc2[nH]c(=O)[nH]c(=O)c21 (stereo unspecified) | 4.1µM | u | u | u | n | n
CCCCCCCCN1[C@@H](CC(C)=O)c2cc(C(F)(F)F)ccc2S1(=O)=O | u | 18.4µM! | u | n | n | n
CCn1c(SCC(=O)Nc2ccc(OC)c(S(=O)(=O)N3CCCCC3)c2)nnc1C1CC1 | n | n | n | n | n | n
COc1ccccc1CNC(=O)c1ccc2nc(C)c(N(C)Cc3ccc(NC(C)=O)cc3)n2c1 | x | n | n | x | x | x
CNS(=O)(=O)c1cccc(C(=O)OCc2cc(Cl)cc3c2OCOC3)c1 | n | 18µM | n | u | n | n
CC(NC(=O)CCC(=O)NC(C)c1ccccc1)c1ccccc1 (stereo unspecified) | u | n | n | n | n | n
O=C(Cn1c(=O)nc(-c2ccccc2)c2ccccc21)NCCCc1ccccc1 | x | n | n | x | x | x
Cn1sc2ccccc2c1=O | x | u | n | x | n | n
